1 compound from ChEMBL document CHEMBL1961873, “Compounds: GSK PKIS; Assays: Nanosyn kinase panel” (2012) can be followed below.

Test [1] addresses Sphingosine kinase 1 (Homo sapiens) (UniProt Q9NYA1). Particulars: at 1 µM.
For test [2], the target named is T1, Sphingosine kinase 2 (Homo sapiens) (UniProt Q9NRA0).
T1 sequence (whole entry): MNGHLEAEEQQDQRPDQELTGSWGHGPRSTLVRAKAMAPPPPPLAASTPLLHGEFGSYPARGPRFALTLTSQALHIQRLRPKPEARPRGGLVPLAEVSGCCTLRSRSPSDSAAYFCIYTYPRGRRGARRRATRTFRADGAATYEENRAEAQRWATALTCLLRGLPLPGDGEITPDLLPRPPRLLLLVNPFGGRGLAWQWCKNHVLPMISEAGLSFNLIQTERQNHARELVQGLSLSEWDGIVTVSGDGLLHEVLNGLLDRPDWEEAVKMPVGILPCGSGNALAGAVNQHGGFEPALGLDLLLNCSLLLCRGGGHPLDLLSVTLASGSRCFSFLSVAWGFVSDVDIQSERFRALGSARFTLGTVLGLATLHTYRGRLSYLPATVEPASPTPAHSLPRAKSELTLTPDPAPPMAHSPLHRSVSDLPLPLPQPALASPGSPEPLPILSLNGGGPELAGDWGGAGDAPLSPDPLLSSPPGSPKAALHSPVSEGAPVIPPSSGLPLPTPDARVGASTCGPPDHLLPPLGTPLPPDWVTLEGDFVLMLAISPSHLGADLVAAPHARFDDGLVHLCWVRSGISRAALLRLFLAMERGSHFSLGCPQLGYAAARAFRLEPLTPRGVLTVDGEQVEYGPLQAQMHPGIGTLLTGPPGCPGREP
The note with it: at 0.1 µM.

In test [3] the target is T1, Sphingosine kinase 2 (Homo sapiens). Particulars: at 1 µM.
The target in test [4] is Casein kinase II subunit alpha (Homo sapiens) (UniProt P68400). The note with it: at 0.1 µM.
Casein kinase II subunit alpha (Homo sapiens), sequence (P68400 whole entry, looked up): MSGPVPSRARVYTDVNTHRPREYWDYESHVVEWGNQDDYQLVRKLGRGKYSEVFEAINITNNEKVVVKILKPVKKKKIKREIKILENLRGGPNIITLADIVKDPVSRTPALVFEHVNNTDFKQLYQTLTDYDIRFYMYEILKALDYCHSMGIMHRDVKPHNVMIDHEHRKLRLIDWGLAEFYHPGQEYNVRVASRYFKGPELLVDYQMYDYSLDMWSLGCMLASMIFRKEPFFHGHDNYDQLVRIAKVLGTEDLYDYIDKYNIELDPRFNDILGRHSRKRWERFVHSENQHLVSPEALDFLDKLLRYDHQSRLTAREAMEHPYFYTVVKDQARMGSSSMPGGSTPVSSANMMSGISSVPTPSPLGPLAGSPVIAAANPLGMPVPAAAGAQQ
Test [5] has the same target. The note with it: at 1 µM.
Test [6] deals with T2, Inhibitor of nuclear factor kappa-B kinase subunit alpha (Homo sapiens) (UniProt O15111).
T2 sequence (whole entry): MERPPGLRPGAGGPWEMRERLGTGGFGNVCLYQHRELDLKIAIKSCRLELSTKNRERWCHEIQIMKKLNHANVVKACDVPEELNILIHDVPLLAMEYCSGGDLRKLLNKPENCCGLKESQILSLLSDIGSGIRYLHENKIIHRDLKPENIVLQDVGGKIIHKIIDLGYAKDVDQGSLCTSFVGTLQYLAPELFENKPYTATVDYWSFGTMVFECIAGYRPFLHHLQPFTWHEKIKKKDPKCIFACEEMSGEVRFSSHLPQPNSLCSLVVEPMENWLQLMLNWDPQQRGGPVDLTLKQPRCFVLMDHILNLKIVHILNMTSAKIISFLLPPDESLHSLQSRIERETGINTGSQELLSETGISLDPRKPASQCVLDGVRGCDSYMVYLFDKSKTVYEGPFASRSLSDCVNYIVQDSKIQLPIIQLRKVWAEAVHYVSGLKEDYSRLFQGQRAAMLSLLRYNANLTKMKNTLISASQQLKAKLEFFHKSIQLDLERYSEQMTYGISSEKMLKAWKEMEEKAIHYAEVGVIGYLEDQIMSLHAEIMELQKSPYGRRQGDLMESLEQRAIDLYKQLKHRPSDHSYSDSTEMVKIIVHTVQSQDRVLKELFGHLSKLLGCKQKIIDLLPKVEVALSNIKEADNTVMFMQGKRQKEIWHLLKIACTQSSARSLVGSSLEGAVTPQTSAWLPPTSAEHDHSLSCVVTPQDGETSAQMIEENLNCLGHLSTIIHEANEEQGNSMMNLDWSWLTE
The note with it: at 0.1 µM.

For test [7], the target named is T2, Inhibitor of nuclear factor kappa-B kinase subunit alpha (Homo sapiens). The note with it: at 1 µM.
In test [8] the target is T3, Inhibitor of nuclear factor kappa-B kinase subunit beta (Homo sapiens) (UniProt O14920).
T3 sequence (whole entry): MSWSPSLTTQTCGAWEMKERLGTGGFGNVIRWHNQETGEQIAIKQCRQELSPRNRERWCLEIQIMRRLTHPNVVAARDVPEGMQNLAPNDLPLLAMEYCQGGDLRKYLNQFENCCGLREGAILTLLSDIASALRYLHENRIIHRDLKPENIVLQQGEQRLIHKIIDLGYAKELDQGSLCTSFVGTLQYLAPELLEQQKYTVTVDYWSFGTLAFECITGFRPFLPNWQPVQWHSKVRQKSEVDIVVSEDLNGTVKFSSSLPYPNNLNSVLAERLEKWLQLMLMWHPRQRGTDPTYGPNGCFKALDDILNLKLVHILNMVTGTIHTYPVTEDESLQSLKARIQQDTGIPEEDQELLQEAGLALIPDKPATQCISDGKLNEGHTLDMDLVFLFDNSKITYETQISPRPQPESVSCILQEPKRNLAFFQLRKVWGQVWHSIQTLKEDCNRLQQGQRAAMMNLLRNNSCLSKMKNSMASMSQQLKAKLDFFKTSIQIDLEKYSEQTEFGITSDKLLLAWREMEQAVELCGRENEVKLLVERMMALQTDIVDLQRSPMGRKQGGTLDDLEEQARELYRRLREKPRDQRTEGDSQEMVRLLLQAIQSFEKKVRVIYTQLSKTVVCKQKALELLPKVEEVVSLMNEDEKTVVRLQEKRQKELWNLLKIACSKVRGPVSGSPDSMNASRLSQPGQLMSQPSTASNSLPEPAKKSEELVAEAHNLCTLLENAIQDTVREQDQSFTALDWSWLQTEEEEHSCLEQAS
Particulars: at 0.1 µM.

The target in test [9] is T3, Inhibitor of nuclear factor kappa-B kinase subunit beta (Homo sapiens). Particulars: at 1 µM.
The target of test [10] is T4, Inhibitor of nuclear factor kappa-B kinase subunit epsilon (Homo sapiens) (UniProt Q14164).
T4 sequence (whole entry): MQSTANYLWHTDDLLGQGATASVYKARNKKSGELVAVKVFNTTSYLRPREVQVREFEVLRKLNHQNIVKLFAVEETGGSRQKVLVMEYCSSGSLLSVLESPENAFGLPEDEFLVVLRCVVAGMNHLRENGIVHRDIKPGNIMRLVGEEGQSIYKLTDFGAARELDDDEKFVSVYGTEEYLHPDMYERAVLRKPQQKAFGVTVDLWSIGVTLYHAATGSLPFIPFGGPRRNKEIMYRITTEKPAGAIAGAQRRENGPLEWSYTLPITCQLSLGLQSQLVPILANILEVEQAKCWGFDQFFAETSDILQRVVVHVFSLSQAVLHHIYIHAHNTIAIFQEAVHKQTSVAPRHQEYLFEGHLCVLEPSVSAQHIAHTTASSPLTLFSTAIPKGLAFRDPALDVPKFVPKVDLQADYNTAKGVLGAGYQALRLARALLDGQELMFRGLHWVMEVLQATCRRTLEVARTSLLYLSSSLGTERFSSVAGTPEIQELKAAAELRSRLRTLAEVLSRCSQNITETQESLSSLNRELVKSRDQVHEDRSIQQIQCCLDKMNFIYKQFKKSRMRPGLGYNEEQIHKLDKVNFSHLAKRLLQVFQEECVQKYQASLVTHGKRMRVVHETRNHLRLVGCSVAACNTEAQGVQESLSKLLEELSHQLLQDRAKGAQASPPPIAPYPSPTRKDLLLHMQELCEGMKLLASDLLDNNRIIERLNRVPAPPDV
Particulars: at 0.1 µM.

The target in test [11] is T4, Inhibitor of nuclear factor kappa-B kinase subunit epsilon (Homo sapiens). Particulars: at 1 µM.
The target in test [12] is T5, Serine/threonine-protein kinase Nek1 (Homo sapiens) (UniProt Q96PY6).
T5 sequence (whole entry): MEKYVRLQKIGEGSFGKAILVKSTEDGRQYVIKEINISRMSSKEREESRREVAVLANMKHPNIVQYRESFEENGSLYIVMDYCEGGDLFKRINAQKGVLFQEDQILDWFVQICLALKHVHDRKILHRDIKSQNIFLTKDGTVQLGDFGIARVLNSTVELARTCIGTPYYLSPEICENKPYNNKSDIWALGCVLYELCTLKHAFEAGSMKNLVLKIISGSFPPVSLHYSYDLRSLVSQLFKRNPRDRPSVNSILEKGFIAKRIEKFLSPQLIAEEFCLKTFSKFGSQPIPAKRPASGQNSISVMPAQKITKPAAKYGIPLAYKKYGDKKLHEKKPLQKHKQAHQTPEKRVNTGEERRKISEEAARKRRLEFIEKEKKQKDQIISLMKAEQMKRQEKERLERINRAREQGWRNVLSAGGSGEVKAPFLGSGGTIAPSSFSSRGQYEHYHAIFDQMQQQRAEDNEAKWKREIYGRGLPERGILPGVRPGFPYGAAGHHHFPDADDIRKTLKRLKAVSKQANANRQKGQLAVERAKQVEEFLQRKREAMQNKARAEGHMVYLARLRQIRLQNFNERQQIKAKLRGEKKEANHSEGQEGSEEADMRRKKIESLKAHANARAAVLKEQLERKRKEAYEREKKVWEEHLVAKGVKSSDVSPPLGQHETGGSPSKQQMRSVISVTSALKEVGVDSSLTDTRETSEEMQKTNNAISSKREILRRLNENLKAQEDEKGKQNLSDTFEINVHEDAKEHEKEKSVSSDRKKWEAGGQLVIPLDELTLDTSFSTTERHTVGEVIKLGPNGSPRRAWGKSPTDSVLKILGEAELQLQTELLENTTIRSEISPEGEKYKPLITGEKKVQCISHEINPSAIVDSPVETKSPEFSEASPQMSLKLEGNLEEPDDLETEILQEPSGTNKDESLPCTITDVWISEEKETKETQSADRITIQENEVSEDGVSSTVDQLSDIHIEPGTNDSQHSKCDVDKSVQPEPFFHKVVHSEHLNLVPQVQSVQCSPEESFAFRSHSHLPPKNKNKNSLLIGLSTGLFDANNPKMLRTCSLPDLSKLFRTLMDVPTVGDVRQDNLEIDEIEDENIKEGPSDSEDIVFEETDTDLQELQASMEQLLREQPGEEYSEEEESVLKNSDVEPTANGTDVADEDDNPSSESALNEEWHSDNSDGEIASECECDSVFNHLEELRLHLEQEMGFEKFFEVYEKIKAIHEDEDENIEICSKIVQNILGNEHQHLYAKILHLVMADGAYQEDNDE
Particulars: at 0.1 µM.

Test [13] concerns the target T5, Serine/threonine-protein kinase Nek1 (Homo sapiens). The note with it: at 1 µM.
For test [14], the target named is T6, Serine/threonine-protein kinase Nek2 (Homo sapiens) (UniProt P51955).
T6 sequence (whole entry): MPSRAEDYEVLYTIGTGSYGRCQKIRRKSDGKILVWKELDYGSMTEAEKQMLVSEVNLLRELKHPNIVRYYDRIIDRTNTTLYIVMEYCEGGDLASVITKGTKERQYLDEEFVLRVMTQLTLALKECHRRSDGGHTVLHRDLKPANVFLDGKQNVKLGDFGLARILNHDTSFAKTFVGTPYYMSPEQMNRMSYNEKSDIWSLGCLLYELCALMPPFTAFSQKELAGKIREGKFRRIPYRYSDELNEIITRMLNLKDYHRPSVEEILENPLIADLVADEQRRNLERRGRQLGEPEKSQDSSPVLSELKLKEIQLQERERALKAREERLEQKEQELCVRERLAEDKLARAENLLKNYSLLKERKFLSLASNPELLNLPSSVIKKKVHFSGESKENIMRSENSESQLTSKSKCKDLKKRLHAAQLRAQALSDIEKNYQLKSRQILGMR
Particulars: at 0.1 µM.

In test [15] the target is T6, Serine/threonine-protein kinase Nek2 (Homo sapiens). Particulars: at 1 µM.
The target of test [16] is Serine/threonine-protein kinase Nek6 (Homo sapiens) (UniProt Q9HC98). The note with it: at 0.1 µM.
Serine/threonine-protein kinase Nek6 (Homo sapiens), sequence (Q9HC98 whole entry): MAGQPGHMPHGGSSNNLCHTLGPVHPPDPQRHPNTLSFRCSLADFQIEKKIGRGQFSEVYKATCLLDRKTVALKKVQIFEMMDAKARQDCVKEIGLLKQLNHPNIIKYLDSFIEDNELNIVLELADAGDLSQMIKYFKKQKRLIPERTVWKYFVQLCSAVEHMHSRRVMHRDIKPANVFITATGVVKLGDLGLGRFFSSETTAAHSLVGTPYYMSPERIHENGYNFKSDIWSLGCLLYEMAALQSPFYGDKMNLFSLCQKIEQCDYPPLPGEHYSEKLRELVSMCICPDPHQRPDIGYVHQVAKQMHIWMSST
Test [17] shares this target. The note with it: at 1 µM.
Test [18] has as its target Serine/threonine-protein kinase Nek7 (Homo sapiens) (UniProt Q8TDX7). Particulars: at 0.1 µM.
Test [19] has the same target. The note with it: at 1 µM.
Test [20] concerns the target T7, Serine/threonine-protein kinase Nek9 (Homo sapiens) (UniProt Q8TD19).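 Also: reported value is the mean percent inhibition of NEK9.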
T7 sequence (whole entry): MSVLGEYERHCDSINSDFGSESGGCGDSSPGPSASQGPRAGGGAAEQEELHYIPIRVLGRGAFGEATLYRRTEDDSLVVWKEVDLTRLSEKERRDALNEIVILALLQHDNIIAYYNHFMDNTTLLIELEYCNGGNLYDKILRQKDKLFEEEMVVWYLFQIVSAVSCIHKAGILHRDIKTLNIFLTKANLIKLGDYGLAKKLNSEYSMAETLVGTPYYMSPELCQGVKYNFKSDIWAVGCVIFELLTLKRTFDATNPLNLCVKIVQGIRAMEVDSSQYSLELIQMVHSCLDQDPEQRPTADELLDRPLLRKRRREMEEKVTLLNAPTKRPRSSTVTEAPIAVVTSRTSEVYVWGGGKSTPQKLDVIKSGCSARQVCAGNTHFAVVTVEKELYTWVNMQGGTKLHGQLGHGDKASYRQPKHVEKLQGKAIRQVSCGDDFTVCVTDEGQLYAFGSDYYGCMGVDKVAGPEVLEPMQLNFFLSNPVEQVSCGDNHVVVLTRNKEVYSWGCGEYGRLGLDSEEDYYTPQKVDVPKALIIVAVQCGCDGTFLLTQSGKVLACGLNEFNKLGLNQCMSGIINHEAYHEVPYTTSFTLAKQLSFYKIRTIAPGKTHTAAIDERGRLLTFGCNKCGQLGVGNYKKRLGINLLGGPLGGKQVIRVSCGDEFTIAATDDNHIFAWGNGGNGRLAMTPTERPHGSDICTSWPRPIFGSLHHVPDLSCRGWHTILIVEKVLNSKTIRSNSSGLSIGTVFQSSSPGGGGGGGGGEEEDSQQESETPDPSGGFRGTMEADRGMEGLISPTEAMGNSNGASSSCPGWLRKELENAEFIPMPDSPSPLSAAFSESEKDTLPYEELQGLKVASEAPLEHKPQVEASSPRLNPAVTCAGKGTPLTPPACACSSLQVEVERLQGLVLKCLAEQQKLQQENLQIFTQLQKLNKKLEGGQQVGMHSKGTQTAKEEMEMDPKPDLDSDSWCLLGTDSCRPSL
The note with it: at 0.1 µM.

Serine/threonine-protein kinase Nek7 (Homo sapiens), sequence (Q8TDX7 whole entry, looked up): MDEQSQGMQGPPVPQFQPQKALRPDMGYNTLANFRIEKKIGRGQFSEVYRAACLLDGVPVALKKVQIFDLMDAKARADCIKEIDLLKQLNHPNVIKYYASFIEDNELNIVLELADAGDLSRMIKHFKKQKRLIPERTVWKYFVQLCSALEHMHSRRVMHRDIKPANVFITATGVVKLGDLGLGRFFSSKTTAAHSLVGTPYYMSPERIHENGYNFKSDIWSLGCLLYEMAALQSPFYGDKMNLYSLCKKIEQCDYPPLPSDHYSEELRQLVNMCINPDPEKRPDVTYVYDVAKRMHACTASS
Sphingosine kinase 1 (Homo sapiens), sequence (Q9NYA1 whole entry): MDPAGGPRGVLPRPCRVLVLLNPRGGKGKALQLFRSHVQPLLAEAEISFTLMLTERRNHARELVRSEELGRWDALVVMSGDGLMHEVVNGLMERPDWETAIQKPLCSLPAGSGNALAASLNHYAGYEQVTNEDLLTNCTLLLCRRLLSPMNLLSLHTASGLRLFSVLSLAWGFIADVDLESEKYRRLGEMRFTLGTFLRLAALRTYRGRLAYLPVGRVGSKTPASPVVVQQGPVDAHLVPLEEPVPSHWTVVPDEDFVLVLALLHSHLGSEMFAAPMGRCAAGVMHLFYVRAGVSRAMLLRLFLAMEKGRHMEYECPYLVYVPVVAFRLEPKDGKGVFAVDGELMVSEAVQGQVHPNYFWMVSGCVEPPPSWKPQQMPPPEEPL

In the case of `CCOc1ccc2c(-c3ccnc(Nc4cccc(C(F)(F)F)c4)n3)cnn2n1`, the inhibition (in general, the change of the read-out against control, counted positive when it falls) in test [1] was -1.13%; in [2], 2.38%; in test [3], -1.13%; in [4], 5.72%; in [5], 7.82%; in [6], 11.5%. Moreover, the inhibition was found to be 6.76% in test [7]; 4.08% in test [8]; 3.66% in test [9]; 8.35% in test [10]; 12.1% in [11]; 2.34% in test [12]. The inhibition stood at 1.31% in [13]; 0.57% in test [14]; 1.02% in [15]; 0.83% in test [16]; 2.66% in test [17]; 1.88% in test [18]. Besides, the inhibition in test [19] is 0.03%; in test [20] it was 7.49%.
